# Screening results as filed in PubChem.
# TRb SRC2 PPI: TRbeta-SRC2 interaction inhibition; P10828; TRbeta-SRC2 peptide binding, fluorescence polarization; receptor liganded with 1 µM T3; Potency, µM (series often up to 106 µM), for the others: at the top dose activity change, negative = inhibition, most hits filed as inhibitors; 0.065% of 280,000 active; AID 1469;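 note: potency is the fitted concentration of half-maximal effect; plate controls were bound peptide for no effect and peptide without receptor for full effect; nearly all actives have a fitted effect of over 50% in size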
# Target sequence (P10828 whole entry, looked up): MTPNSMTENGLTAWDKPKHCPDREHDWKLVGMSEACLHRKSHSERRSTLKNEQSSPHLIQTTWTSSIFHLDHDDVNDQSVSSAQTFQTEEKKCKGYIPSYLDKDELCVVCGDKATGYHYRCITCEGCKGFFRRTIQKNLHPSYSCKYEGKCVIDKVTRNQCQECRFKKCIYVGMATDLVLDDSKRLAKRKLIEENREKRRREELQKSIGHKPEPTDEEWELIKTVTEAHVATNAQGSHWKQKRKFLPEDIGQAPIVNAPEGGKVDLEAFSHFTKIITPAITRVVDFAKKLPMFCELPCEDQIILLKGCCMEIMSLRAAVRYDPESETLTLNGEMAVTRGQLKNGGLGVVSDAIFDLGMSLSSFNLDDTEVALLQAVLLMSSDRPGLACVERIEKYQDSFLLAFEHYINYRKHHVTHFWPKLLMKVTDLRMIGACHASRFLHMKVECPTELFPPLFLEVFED
#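 Polarization signal, normalized between peptide-alone and full complex controls, measured compound effects on T3-liganded human TRb LBD (0.6 uM) binding 20 nM Texas Red SRC2 peptide after 5 hr.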
# Coupling enz: inhibits coupling enzyme system, counter-screen for aldolase hits; coupling enzyme system counterscreen, AmpLite Red fluorescence; activity change, negative = inhibition, % at 58.2 µM, hits read low; 0.67% of 290,000 active; in the data active = activity change below about -30%; note: % is set by controls: 0 for no effect and ±100 for the full control effect
#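 Fluorescence at 525 nm excitation and 598 nm emission measured inhibition of the coupled detection system without aldolase. Compounds (at 57.5 uM final) were preincubated 10 min at room temperature with coupling enzyme reagent before a 20 min substrate/AmpLite Red step.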
# NPSR antag: blocks cAMP signaling of the human neuropeptide S receptor; Potency, µM (highest dose often 38.3 µM), for inactives: top-dose activity change, negative = inhibition, actives largely listed as inhibitors; Q6W5P4; 1% of 220,000 active; CHO-NPSR cells, cAMP TR-FRET, antagonist mode; AID 1461; note: potency is the fitted concentration of half-maximal effect; % is set by controls: 0 for no effect and ±100 for the full control effect; nearly all actives have a fitted effect of over 50% in size
# TSHR antagonist: antagonists of human thyroid stimulating hormone receptor; TSHR-expressing cells, TSH-stimulated cAMP HTRF, 2 h; active compounds read low; activity change, negative = inhibition, % at 11.5 µM; 0.2% of 330,000 active; AID 504810;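 active = activity change below a set negative limit, meaning inhibition stronger than a set level, cut at about -70% in these data; inconclusive = activity change between two set negative limits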; note: % is set by controls: 0 for no effect and ±100 for the full control effect
#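 Antagonism was scored as loss of TSH-driven cAMP in TSHR cells, stimulated with 4nM TSH (EC80) for 2 hours at 37 deg C and detected by homogeneous HTRF competition immunoassay.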
# TCR activator: activates T cell receptor signaling | primary human leukocytes, anti-CD3, IL-2 HTRF, 48 h | Potency, µM (top dose mostly 9.22 µM), for inactives: at the top dose activation of IL-2 secretion, actives largely listed as activators | 330,000 tested, under 10 active; note: % of control where 0% means no effect
#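 Using a-CD3 beads without co-stimulation, primary human leukocytes were exposed to compounds for 48 hr. An HTRF IL-2 kit measured the cytokine, with europium-to-d2 energy transfer producing emission at 665nm upon 320nm excitation.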
# TexasRed fluor: counter-screen for TRb-SRC2 inhibitors: fluorescence interference; 0.29% of 280,000 active; Potency, µM (series often up to 106 µM), for inactives: at the top dose fluorescence change, negative = quenching; TRb/SRC2 Texas Red total fluorescence interference; active = well fitted curve in either direction with a large enough effect; inconclusive = small, poorly fitted or top-dose-only effect; note: potency is the fitted concentration of half-maximal effect; % is set by controls: 0 for no effect and ±100 for the full control effect
#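 Human TRb ligand-binding domain at 0.6 uM with 20 nM Texas Red SRC2 peptide in Tris buffer containing 1 uM T3 and 5% DMSO, incubated with compound 5 h at ambient temperature. Total fluorescence (555/632 nm) calculated as parallel + 2 × perpendicular.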
# * = called active by the depositor; ? = inconclusive; nt = no result shown; [ ] = remark or other dose. Most compounds without a hit are left out; they make up all but 1% or so of the library. Unless noted, calls come from the whole dose curve; as a rule, active = well fitted curve in the direction sought with a large enough effect; inconclusive = small, poorly fitted or top-dose-only effect, or another doubt; inactive = no such curve, though single readings can be large; an effect the other way counts as inactive or inconclusive.
SMILES,TRb SRC2 PPI,Coupling enz,NPSR antag,TSHR antagonist,TCR activator,TexasRed fluor
CCOc1cc(N2CCOCC2)c(OCC)cc1NC(=O)CSc1n[nH]c(N)n1,-5.6%,-19.5,0.8%,-11.1,-0.8%,-0.9%
O=C(Nc1nnc(S(=O)(=O)N2CCCC2)s1)c1ccccc1Br,-12.9%,-1.4,nt,-10.7,7.7%,0.0501µM*[quencher]
CCOC(=O)c1ccn(-c2nc(-c3cccc(OC)c3)cc(C(F)(F)F)n2)n1,-10.1%,nt,nt,nt,nt,0.0022µM*[quencher]
Cc1ccc(S(=O)(=O)c2c(C(=O)c3ccccc3)cnc3cc4c(cc23)OCCO4)cc1,-4.2%,-1.1,?,-82.7*,-6.8%[46.1 µM],-6.2%
CC1(C)OC(=O)N(c2ccccc2)C12C=Cc1cc(Br)ccc1O2 (configuration not stated),0.5%,4.1,?,4.8,-0.4%,-4.5%
COn1c(C)c(C)c2c3nonc3ccc21,?,-39.2*,-26.9%,5.5,-4.5%,-1.0%
COc1ccc(C(=O)Nc2nc3c(s2)Cc2cc(OC)ccc2-3)cc1,3.5%,nt,-13.4%[46.1 µM],-29.7,4.9%,1.5%
CC(=O)N1N=C(c2cccs2)CC1c1ccc(Br)cc1 (configuration not stated),nt,1.1,nt,6.1,9.7%,nt
CCN1C(=O)N/C(=C/c2ccc(C)o2)C1=O,-5.3%,-12.1,-22.6%,1.1,-0.6%[46.1 µM],0.2%
O=C(Nc1ccccc1)Oc1ccc[nH]c1=O,5.1%,-43.6*,11.8%,16.1,-2.7%,1.2%
O=C(NCCCn1ccnc1)c1noc2c1CCc1ccccc1-2,-7.9%,-43.9*,-4.1%[46.1 µM],-5.6,-0.6%,-3.3%
CCC1CN(C(=O)N2CCC(C(=O)N3CCN(c4ccccc4F)CC3)CC2)c2ccccc2O1 (configuration not stated),-2.6%,nt,nt,nt,nt,0.0141µM*[quencher]
CCCN1CCC(=O)N(C(CSc2ccc(Br)cc2)CC(C)C)CC1 (configuration not stated),-7.0%,1.9,nt,nt,nt,-1.3%
CCCCS(=O)(=O)Nc1ccc2cn[nH]c2c1,0.9%,-35.9*,-6.3%,18.2,0.4%,0.2%
CCS(=O)(=O)c1ncc(Cl)c(C(=O)Nc2ccc(S(=O)(=O)N3CCC(C)CC3)cc2)n1,nt,-2.7,nt,-78.0*,-2.5%,nt
Cc1oc(-c2ccccc2)nc1CSc1nnc(C)n2c1cc1sccc12,2.2%,nt,nt,nt,nt,-2.0%
COc1ccc(OC)c(CNC(=O)CCCn2nc(C)c3c(C)n(-c4ccc(C)cc4)nc3c2=O)c1,-0.3%,nt,nt,nt,nt,-0.8%
Clc1cccc(Cl)c1C1Nc2cccc3cccc(c23)N1,nt,-3.3,nt,-70.5*,6.6%,nt
Cc1ccc(-n2ncc(C(=O)NCCN3CCc4ccccc4C3)c2C2CCNCC2)cc1C,-1.3%,nt,nt,nt,nt,3.6%
CCCCNc1c2c3c(cccc3n(C)c1=O)C(=O)c1ccccc1-2,-15.3%,0.2,?,-23.4,-0.3%[46.1 µM],6.6%
COc1ccc(O)c(/C=N/Nc2nc(Nc3ccccc3)nc(-n3nc(C)cc3C)n2)c1,5.3%,-4.1,1.26µM*,-29.0,2.3%,-7.0%
COc1cc(O)cc(OC)c1OC,5.4%,-32.5*,nt,nt,nt,-12.2%
CCCCN(CC)CCNC(=O)Cn1cc2c(n1)-c1c(oc(C(=O)N3CCCC3)c1C)CC2,-2.9%,-31.0*,nt,4.6,2.8%,-1.4%
COc1ccc(Cl)cc1NC(=O)Cn1cnc2c1c(=O)n(C)c(=O)n2C,-3.8%,nt,nt,nt,nt,-3.1%
COc1ccccc1NC(=O)c1cc2cc3ccc(OC)c(Cl)c3nc2s1,3.4%,nt,nt,nt,nt,-4.0%
SMILES,TRb SRC2 PPI,Coupling enz,NPSR antag,TSHR antagonist,TCR activator,TexasRed fluor
CCOc1ccc(OCC)c(NC(=O)CN(C)S(=O)(=O)c2ccc3[nH]c(=O)oc3c2)c1,-2.8%,nt,nt,nt,nt,-3.8%
O=C(Nc1nnc(S(=O)(=O)N2CCCCCC2)s1)c1ccccc1Br,-9.1%,0.6,nt,-20.2,4.4%,-2.0%
COc1ccc(-c2nnn(CC(=O)N(CCCN3CCOCC3)C(C(=O)NC3CCCC3)c3ccco3)n2)cc1 (configuration not stated),1.2%[53 µM],1.5,57.5%,2.4,nt,-1.4%[53 µM]
Cc1oc2c(c1C(=O)c1ccccc1)C(=O)C(=O)c1ccccc1-2,?,-78.0*,?,?,6.6%,0.0%
CCc1ccc(N(CC)C(=O)c2ccc3c(=O)n4c(nc3c2)CCCCC4)cc1,1.0%,nt,nt,nt,nt,-3.2%
Cc1cc2oc(C(=O)Nc3sc4c(c3C(=O)NCC3CCCO3)CCCC4)cc(=O)c2cc1C (configuration not stated),-1.8%,nt,nt,nt,nt,?
CCNc1ccccc1CP(=O)(c1ccccc1)c1ccccc1O (configuration not stated),nt,-57.6*,nt,-5.2,-0.8%,nt
CCN(CCC(=O)Nc1cc(OC)cc(OC)c1)Cc1ccccc1,6.0%,-39.8*,-3.7%[46.1 µM],5.2,nt,-2.8%
C[Si]1(C)N[Si](C)(C)N[Si](C)(C)N1,10.7%[201 µM],nt,nt,nt,nt,-3.2%[201 µM]
Cc1ccc(NC(=O)CN2C(=O)CCc3ccccc32)cc1C,2.2%,nt,nt,nt,nt,-18.9%
COc1cc(/C=N/Nc2nncn2N)ccc1OCc1c(C)no[n+]1[O-],5.6%,-38.5*,-19.9%,3.5,6.4%,-1.1%
COc1ccccc1NC(=O)CSC1=Nc2ccccc2C2=NC(CCC(=O)NCc3cccs3)C(=O)N12 (configuration not stated),5.2%,nt,nt,nt,nt,2.8%
COc1ccc(Cl)c2sc(NC(=O)c3ccc(S(=O)(=O)N4CCOCC4)cc3)nc12,2.8%,nt,nt,nt,nt,-8.6%
CCOC(=O)c1cc(C)n(CC2CCC(C(=O)Nc3ccc(OC)cc3)CC2)c1C (configuration not stated),5.0%,nt,nt,nt,nt,-0.3%
O=C(Nc1ccc(Cl)cc1)Nc1nnc(-c2ccncc2)s1,-2.3%,-0.5,-18.7%,-11.7,5.2%[46.1 µM],-1.8%
O=C1C(=O)c2c(C(=O)c3ccccc3)coc2-c2ccccc21,-10.1%,-79.7*,-19.5%[46.1 µM],-19.0,2.3%,-4.9%
COc1cc(C(=O)O[C@@H]2CC3CC[C@]2(C)C3(C)C)ccc1O,-2.2%,-2.4,nt,nt,nt,-0.9%
Cc1ccc(NC(=O)CN2C(=O)N/C(=C/c3ccco3)C2=O)cc1,10.6%,-7.5,-13.2%[46.1 µM],20.0,-1.7%,50.1µM*[quencher]
Cc1ccc(C)c(N=Cc2cc3c(cc2[N+](=O)[O-])OCO3)c1,-2.1%,-40.1*,10.0%,-9.9,-0.5%,-1.7%
